From PubChem BioAssay AID1159580 (chemical genetic matrix, 2015)
The whole screen tested about 5,500 compounds, of which about 2,000 (36%) were called active. Inconclusive results (about 18%) are left out. Rule as the data show it: active = normalized growth mostly below about 0.91 (no sharp cut-off); inconclusive = no clear call, values can overlap the other calls; inactive = mostly above about 0.92. Some of the results follow.

Experiment: chemical genetic growth profiling, strain panel (AID 1159580);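 also: tested at 20 µM; growth read once vehicle control cultures reached saturation at 30 °C; 1 = growth at the plate median or of vehicle wells; lower values mean less growth of the strain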
Details: growth OD

Measured: normalized growth

CC1=CC(=O)C2=C(C)CC(O)C3C(C)C(=O)OC3C12 (stereo not drawn)
inactive: S. cerevisiae deletion strains, locus YBR021W, strain FUR4, active compounds read low 1.01 | S. cerevisiae deletion strains, locus YBR229C, strain ROT2, active compounds read low 1 | S. cerevisiae deletion strains, locus YCL029C, strain bik1, active compounds read low 1.02 | S. cerevisiae deletion strains, locus YDL035C, strain GPR1, active compounds read low 1.03 | S. cerevisiae deletion strains, locus YDL074C, strain BRE1, active compounds read low 1.06 | S. cerevisiae deletion strains, locus YDL101C, strain DUN1, active compounds read low 1.01 | S. cerevisiae deletion strains, locus YDL185W, strain tfp1, active compounds read low 1.02 | S. cerevisiae deletion strains, locus YDL192W, strain arf1, active compounds read low 1.01 | S. cerevisiae deletion strains, locus YDR101C, strain arx1, active compounds read low 1.06 | S. cerevisiae deletion strains, locus YDR162C, strain NBP2, active compounds read low 0.989 | S. cerevisiae deletion strains, locus YDR318W, strain mcm21, active compounds read low 0.994 | S. cerevisiae deletion strains, locus YDR388W, active compounds read low 1.02 | S. cerevisiae deletion strains, locus YDR502C, strain sam2, active compounds read low 1.04 | S. cerevisiae deletion strains, locus YEL061C, strain CIN8, active compounds read low 1 | S. cerevisiae deletion strains, locus YER110C, active compounds read low 1.02 | S. cerevisiae deletion strains, locus YER155C, strain BEM2, active compounds read low 1 | S. cerevisiae deletion strains, locus YER167W, strain BCK2, active compounds read low 1 | S. cerevisiae deletion strains, locus YGL078C, strain dbp3, active compounds read low 1.03 | S. cerevisiae deletion strains, locus YGL086W, strain mad1, active compounds read low 1.04 | S. cerevisiae deletion strains, locus YGL248W, strain PDE1, active compounds read low 0.997 | S. cerevisiae deletion strains, locus YGR135W, strain pre9, active compounds read low 1.02 | S. cerevisiae deletion strains, locus YGR229C, strain SMI1, active compounds read low 1.01 | S. cerevisiae deletion strains, locus YGR252W, strain gcn5, active compounds read low 0.969 | S. cerevisiae deletion strains, locus YHR030C, strain SLT2, active compounds read low 0.999 | S. cerevisiae deletion strains, locus YHR079C, strain IRE1 (second series), active compounds read low 1.02 | S. cerevisiae deletion strains, locus YHR094C, strain hxt1, active compounds read low 1.01 | S. cerevisiae deletion strains, locus YHR129C, strain ARP1, active compounds read low 1.01 | S. cerevisiae deletion strains, locus YHR200W, strain rpn10, active compounds read low 1.02 | S. cerevisiae deletion strains, locus YIL066C, strain RNR3, active compounds read low 0.993 | S. cerevisiae deletion strains, locus YIL073C, strain SPO22, active compounds read low 1.08 | S. cerevisiae deletion strains, locus YIL125W, strain kgd1, active compounds read low 1.03 | S. cerevisiae deletion strains, locus YIR030C, strain dcg1, active compounds read low 1.01 | S. cerevisiae deletion strains, locus YJL095W, strain BCK1, active compounds read low 0.985 | S. cerevisiae deletion strains, locus YJL134W, strain LCB3, active compounds read low 0.996 | S. cerevisiae deletion strains, locus YJL168C, strain set2, active compounds read low 1.01 | S. cerevisiae deletion strains, locus YJL187C, strain SWE1 (second series), active compounds read low 0.997 | S. cerevisiae deletion strains, locus YJR043C, strain POL32, active compounds read low 1.01 | S. cerevisiae deletion strains, locus YJR075W, strain HOC1, active compounds read low 0.992 | S. cerevisiae deletion strains, locus YKL009W, strain mrt4, active compounds read low 1.01 | S. cerevisiae deletion strains, locus YKL068W, active compounds read low 0.999 | S. cerevisiae deletion strains, locus YKL085W, strain MDH1 (second series), active compounds read low 0.992 | S. cerevisiae deletion strains, locus YKL085W, strain MDH1, active compounds read low 0.992 | S. cerevisiae deletion strains, locus YKL190W, strain CNB1, active compounds read low 1.01 | S. cerevisiae deletion strains, locus YKR001C, strain vps1, active compounds read low 1.05 | S. cerevisiae deletion strains, locus YLR039C, strain RIC1, active compounds read low 1.07 | S. cerevisiae deletion strains, locus YLR058C, strain SHM2, active compounds read low 0.99 | S. cerevisiae deletion strains, locus YLR102C, strain apc9, active compounds read low 1.02 | S. cerevisiae deletion strains, locus YLR262C, strain YPT6, active compounds read low 1.04 | S. cerevisiae deletion strains, locus YLR268W, strain sec22, active compounds read low 1.07 | S. cerevisiae deletion strains, locus YLR330W, strain CHS5, active compounds read low 1.01 | S. cerevisiae deletion strains, locus YLR342W, strain FKS1 (second series), active compounds read low 1.06 | S. cerevisiae deletion strains, locus YLR371W, strain rom2, active compounds read low 1.05 | S. cerevisiae deletion strains, locus YLR418C, strain cdc73, active compounds read low 1.01 | S. cerevisiae deletion strains, locus YML016C, strain PPZ1, active compounds read low 1 | S. cerevisiae deletion strains, locus YML032C, strain rad52, active compounds read low 0.988 | S. cerevisiae deletion strains, locus YML124C, strain tub3, active compounds read low 1.01 | S. cerevisiae deletion strains, locus YMR078C, strain ctf18, active compounds read low 1.03 | S. cerevisiae deletion strains, locus YMR223W, strain ubp8, active compounds read low 0.99 | S. cerevisiae deletion strains, locus YMR307W, strain GAS1, active compounds read low 1.02 | S. cerevisiae deletion strains, locus YNL067W, strain RPL9B, active compounds read low 1 | S. cerevisiae deletion strains, locus YNL153C, strain GIM3, active compounds read low 0.999 | S. cerevisiae deletion strains, locus YNL233W, strain BNI4, active compounds read low 1 | S. cerevisiae deletion strains, locus YNL250W, strain rad50, active compounds read low 1.03 | S. cerevisiae deletion strains, locus YNL271C, strain bni1, active compounds read low 1.02 | S. cerevisiae deletion strains, locus YNL298W, strain CLA4, active compounds read low 1.01 | S. cerevisiae deletion strains, locus YNL307C, strain MCK1, active compounds read low 1.03 | S. cerevisiae deletion strains, locus YNL322C, strain KRE1, active compounds read low 1 | S. cerevisiae deletion strains, locus YNR052C, strain pop2, active compounds read low 1.01 | S. cerevisiae deletion strains, locus YOL006C, strain TOP1, active compounds read low 1.13 | S. cerevisiae deletion strains, locus YOL012C, strain htz1 0.87 | S. cerevisiae deletion strains, locus YOL147C, strain pex11, active compounds read low 1.03 | S. cerevisiae deletion strains, locus YOR061W, strain CKA2, active compounds read low 1.01 | S. cerevisiae deletion strains, locus YOR069W, strain VPS5, active compounds read low 1 | S. cerevisiae deletion strains, locus YOR136W, strain idh2, active compounds read low 1.03 | S. cerevisiae deletion strains, locus YOR144C, strain elg1, active compounds read low 1.01 | S. cerevisiae deletion strains, locus YOR184W, strain ser1, active compounds read low 1.06 | S. cerevisiae deletion strains, locus YOR316C, strain cot1, active compounds read low 1.01 | S. cerevisiae deletion strains, locus YPR119W, strain clb2, active compounds read low 1.02 | S. cerevisiae deletion strains, locus YPR141C, strain kar3, active compounds read low 1 | S. cerevisiae deletion strains, locus YPR163C, strain tif3, active compounds read low 1.01 | S. cerevisiae deletion strains, locus YPR167C, strain met16, active compounds read low 1.03 | S. cerevisiae deletion strains, strain wtn01, active compounds read low 1.08 | S. cerevisiae strains, strain wild type, active compounds read low 0.998
